This is an account of results in PubChem BioAssay AID1259339 (Broad Institute, 2017).

The source made the active and inactive calls.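 How the source made its calls: active means fitted AC50 no higher than ten times the top tested dose (cut at about 90 µM in these data); inconclusive means flat curve with 30 to 70% signal loss, or bad fit; inactive means AC50 beyond ten times the top dose.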

This test is described as follows: AlphaLISA signal interference compounds, dose response, artefact control, biochemical, TruHit kit (AID 1259339). The settings on record: TruHit alphaLISA kit signal interference counterscreen; series mostly up to 80 µM. On the technique in general: Alpha assays give light when donor and acceptor beads are brought close together.
One may read the AC50 as the concentration giving half of the maximal activity seen. Consider `O=C(NC1(C(F)(F)F)Oc2ccc(Cl)cc2O1)N1CCC2(CC1)OCCO2` (centres undefined), for which the AC50 is > 160 µM (inactive).

With `O=C(NCCc1ccccc1)c1cc2cccnc2n(Cc2ccccc2)c1=O`, the AC50 entry is “inactive”.

Take `Cc1ccc(S(=O)(=O)Cc2ccc(C(=O)N3CCC4(CC3)OCCO4)o2)cc1`: the AC50 entry is “inactive”.

For `Nc1c(C(=O)NCc2ccco2)c2nc3ccccc3nc2n1CCN1CCOCC1`, the AC50 is 56.6 µM (active).
